# Bioassay records: PubChem, National Center for Advancing Translational Sciences (NCATS)
# The list is not random: actives were taken first. Their share in the collection is about 17%.
# TDP1 cell noCPT = qHTS for Inhibitors of human tyrosyl-DNA phosphodiesterase 1 (TDP1): qHTS in cells in absence of CPT | Potency, µM (highest dose often 46.2 µM), hits mostly inhibitors | AID 686978, 2013 | hit rate 15% among 420,000 | DT40 Tdp1-/- hTDP1 cells, no CPT, ATP luminescence, 48 h; further: nearly all actives have a fitted effect of over 55% in size
#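 Luminescent ATP content (CellTiter-Glo) served as the growth readout. Knockout chicken DT40 cells expressing human TDP1 were exposed to compounds without camptothecin for a minimum 48 hr at 37 °C.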
# TDP1 cell CPT = DT40-hTDP1 cell growth loss with CPT. chicken DT40 Tdp1-/-;hTDP1 cells + 20 nM CPT, ATP luminescence, 48 h. Potency, µM (doses to about 46.2 µM), hits mostly inhibitors. hit rate 12% among 420,000. AID 686979; further: nearly all actives have a fitted effect of over 55% in size
#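 Chicken DT40 Tdp1-/- cells stably complemented with human TDP1 were seeded at 400 cells/well in medium containing 20 nM camptothecin, exposed to pin-transferred compounds, and grown at 37 °C for at least 48 hr. Viability was read as ATP luminescence.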
# TGFb SMAD3 inh = blocks TGF-b signaling; HepG2 CAGA-GFP TGF-b/SMAD3 reporter, GFP fluorescence, 18 h; TGF-beta stimulated, 500 pg/mL final; Potency, µM (doses to about 46.1 µM), hits mostly inhibitors; hit rate 1.2% among 410,000; further: nearly all actives have a fitted effect of over 65% in size
#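 GFP signal (ex488/em500-530) from TGF-beta-stimulated HEPG2 CAGA-GFP cells, 500 pg/mL final, 18 h at 37 degrees C in DMEM plus 1% FBS, normalized to unstimulated and DMSO-stimulated controls.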
# HepG2 viability = kills HepG2 cells in TGF-b inhibitor counter-screen; hit rate 0.76% among 410,000; HepG2 CAGA-GFP viability, ATP luminescence, 18 h; Potency, µM (highest dose often 46.1 µM), hits mostly cytotoxic
#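 CellTiter-Glo luminescence gave cytotoxicity after 18 hours at 37 degrees C. The cells were HepG2 CAGA-GFP in 1% FBS DMEM, stimulated with 500 pg/mL TGF-beta after compound addition. %Activity was normalised to no-cell wells (complete cell-killing) and DMSO (no toxicity), and curves were fitted and classified.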
# HT1080NT lethal = kills 2HG-producing HT-1080-NT fibrosarcoma cells; HT-1080-NT fibrosarcoma viability, CellTiter-Glo ATP luminescence, 48 h; Potency, µM (doses to about 46.1 µM), actives largely listed as cytotoxic; hit rate 1.6% among 360,000;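 further: NT is the 2HG producing partner of a matched IDH1 knockdown line; nearly all actives have a fitted effect of over 55% in size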
#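 Viability of the 2HG-overproducing fibrosarcoma line after 48 hours of compound exposure at 37 degrees C was determined by luminescence with CellTiter-Glo, and concentration-effect curves were then fitted and categorized.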
# HT1080 IDH1KD tx = HT-1080 IDH1 knockdown cell toxicity (counter line); HT-1080 IDH1 knockdown viability, ATP luminescence, 48 h; hit rate 2% among 360,000; AID 686971; Potency, µM (top dose mostly 46.1 µM), actives largely listed as cytotoxic
#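 Viability of IDH1-knockdown HT-1080 fibrosarcoma cells was assessed by CellTiter-Glo after 48 h at 37 °C with titrated compound; concentration-effect curves were classified by fit quality and response size.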
# Numbers stand for hits; – = inactive; ? = inconclusive; · = not tested or not shown. The call rests on the fitted dose curve; in most records, active means well fitted curve in the direction sought with a large enough effect; inconclusive means small, poorly fitted or top-dose-only effect, or another doubt; inactive means no such curve, though single readings can be large; an effect the other way counts as inactive or inconclusive.
SMILES,TDP1 cell noCPT,TDP1 cell CPT,TGFb SMAD3 inh,HepG2 viability,HT1080NT lethal,HT1080 IDH1KD tx
Cc1ccc(-c2ccc(=O)n(CC(=O)Nc3ccc(C)cc3Cl)n2)cc1,–,–,–,–,·,·
Cc1ccc(-n2nnnc2C(=Cc2ccc(N(C)C)cc2)c2nnnn2-c2ccc(C)cc2)cc1,–,?,–,–,–,–
O=C1C=C(c2ccccc2)C[C@@H](c2ccc(Cl)cc2)C1,?,?,?,–,–,–
O=C(Nc1ccc2c(c1)N(C1CCCC1)C(=O)c1ccccc1S2)c1ccc(F)cc1,?,23µM,–,–,·,·
Cc1ccc(-c2cc(-c3ccccc3)c(C#N)c(N)n2)o1,15µM,23µM,–,–,–,–
Clc1ccc(-c2ccc(-c3nn4c(-c5ccco5)nnc4s3)o2)cc1,10µM,?,–,–,–,–
Cc1ccc(N(O)C(=O)NCCCCNC(=O)N(O)c2ccc(C)cc2)cc1,–,–,–,–,–,–
O=C(COC(=O)/C=C/c1cccc(C(F)(F)F)c1)NC(=O)NCc1ccco1,–,–,–,–,–,–
Cc1cc(NC(=O)CN2CCc3ccccc3C2)nc2c1c(=O)oc1ccccc12,18.4µM,20.6µM,–,–,–,–
Cc1cc([N+](=O)[O-])ccc1NC(=O)c1cccc(NC(=O)C(C)C)c1,23µM,?,–,–,–,–
CN(C)CC1CCC/C(=C\c2ccc(OC(=O)/C=C/c3ccccc3)cc2)C1=O (configuration not stated),1.8µM,1.3µM,–,–,–,–
CCO/C(C)=N/n1c2nc3ccccc3nc2c2c(=O)n(C3CCCC3)c(C)nc21,14.6µM,18.4µM,–,–,–,–
O=C(Nc1ccc(OC(F)(F)F)cc1)Nc1cccnc1,?,?,–,–,–,–
COc1ccc(C2CC(C(F)(F)F)n3nc(C(=O)N(C)Cc4cn(C)nc4C)c(Cl)c3N2)cc1 (configuration not stated),18.4µM,?,–,–,–,–
CCOC(=O)N1CCc2c(sc(NCc3ccc(N(CC)CC)cc3)c2C(=O)Nc2cc(OC)ccc2OC)C1,?,?,–,–,·,·
C=CCSc1nc2sc3c(c2c(=O)n1-c1ccccc1)CCN(C)C3,–,?,–,–,–,–
C[C@H]1CN([C@@H](C)CO)S(=O)(=O)c2ccc(Br)cc2O[C@H]1CN(C)S(=O)(=O)c1ccccc1F,–,–,–,–,–,–
CCN(Cc1ccccc1)C(c1ccc(Cl)cc1)c1nnnn1C(C)(C)C (configuration not stated),?,26µM,?,–,–,–
CCOC(=O)c1c(NC(=O)c2ccc(N3C(=O)[C@@H]4[C@H](C3=O)[C@H]3C=C[C@@H]4C3)cc2)sc2c1CCCC2,23µM,–,–,–,–,–
O=C1C=C(c2cnc3ccccc3c2)C[C@@H](c2ccc3c(c2)OCO3)C1,?,21µM,–,–,–,–
COc1cccc(C(=O)Nc2nc3nc(C)c(C)c(=O)n3[nH]2)c1,–,–,–,–,·,·
O=C(CSc1nc(-c2ccccc2)c(-c2ccccc2)[nH]1)Nc1ccc2c(c1)OCO2,13µM,?,–,–,?,?
CC(=O)c1ccc(NC(=O)c2cc(S(=O)(=O)N3CCOCC3)ccc2C)cc1,?,?,–,–,–,–
CN(Cc1ccc(OC(F)F)cc1)C(=O)c1cccc(S(=O)(=O)N2CCN(Cc3ccccc3)CC2)c1,8.2µM,9.2µM,10µM,–,–,–
Oc1c(C(c2ccc(Cl)cc2Cl)N2CCCC2)sc2nc(-c3ccco3)nn12 (configuration not stated),–,–,–,–,·,·
